From PubChem BioAssay AID1259350 (ICCB-Longwood Screening Facility, Harvard Medical School, 2017)
The other results are listed elsewhere or left out. The source made the active and inactive calls.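 Rule for the calls: active = inhibition score of 15 or more, meaning 100 minus mean polarization as percent of control over three replicates; inactive = the rest.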

Biological target: Guanine nucleotide-binding protein G(i) subunit alpha-3 (Rattus norvegicus) (UniProt P08753)
Experiment: inhibitors of GIV peptide binding to Galpha-i3, confirmation, biochemical, fluorescence polarization, FITC-GIV peptide, rat Galphai3 (AID 1259350);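 note: lower mP means peptide displaced from Galphai3 so more inhibition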
Settings: at 100 µM, hits give low values

Sequence of Guanine nucleotide-binding protein G(i) subunit alpha-3 (Rattus norvegicus) (P08753 whole entry, looked up): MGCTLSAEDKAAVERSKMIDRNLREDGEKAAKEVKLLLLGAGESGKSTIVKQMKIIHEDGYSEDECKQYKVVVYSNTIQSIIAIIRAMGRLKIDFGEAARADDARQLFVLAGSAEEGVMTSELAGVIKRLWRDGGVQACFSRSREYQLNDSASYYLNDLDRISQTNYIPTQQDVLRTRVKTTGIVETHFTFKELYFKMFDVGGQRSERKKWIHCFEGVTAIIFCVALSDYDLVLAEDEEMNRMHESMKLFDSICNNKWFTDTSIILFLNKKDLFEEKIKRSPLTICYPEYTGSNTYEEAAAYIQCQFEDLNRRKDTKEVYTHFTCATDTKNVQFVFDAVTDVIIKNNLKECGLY

Row | SMILES | fluorescence polarization
1 | CCOC(=O)C1=C(C)N(c2ccc(OC)cc2)C(=O)/C1=C\c1ccco1 | 77.8 mP (inactive)
2 | O=C(NN=c1c(=O)c2ccccc2c1=O)c1ccncc1 | 66.7 mP (inactive)
3 | COc1ccc(Nc2cc(C(=O)NCCCN(C)c3ccccc3)c3ccccc3n2)c(OC)c1 | 84 mP (inactive)
4 | O=C(O)CCC(C(=O)O)N1C(=O)/C(=C\c2ccco2)SC1=S (centres undefined) | 41.8 mP (active)
5 | N#CSc1cc(SC#N)c(N)nc1N | 25.2 mP (active)
6 | COc1ccccc1CNc1ncc2nc(-c3ccccc3)oc2n1 | 63.8 mP (inactive)
7 | Cn1cccc1/C=C1\C(=O)NC(=S)N(c2ccccc2)C1=O | 51.3 mP (active)
8 | CCOC(=O)c1nc2cc(C)c(C)cc2nc1NC1CCCCC1 | 88.9 mP (inactive)
9 | COc1ccc(N=Nc2c(-c3ccc(OC)cc3)[nH]oc2=O)cc1 | 72.7 mP (inactive)
10 | O=C(O)c1cc(NS(=O)(=O)c2ccc3c(c2)CCCC3)cnc1N1CCOCC1 | 43 mP (active)
11 | CC1=NOC(=O)C1C(c1cccc(Br)c1)c1c(C)[nH]n(-c2ccccc2)c1=O (centres undefined) | 37.2 mP (active)
12 | N#CC(C#N)=C(C#N)/C=C/n1c2ccccc2c2ccccc21 | 50.6 mP (active)
13 | CCOc1cc(/C=C2/C(=O)N(c3nn[nH]n3)N=C2C)cc(Cl)c1OCC | 69.8 mP (inactive)
14 | COC(=O)Cn1nc2c(-c3nc(-c4ccc(Cl)cc4)no3)cccn2c1=O | 83.1 mP (inactive)
15 | CC(=O)Nc1ccc(Nc2c3c4c(cccc4[nH]c2=O)C(=O)c2ccccc2-3)cc1 | 39.3 mP (active)
16 | COC1=C(N2CCOCC2)C(=O)c2ccccc2C1=O | 68 mP (inactive)
17 | CC(=O)Oc1cccc2c1C(=O)C=CC2=O | 73.2 mP (inactive)
18 | Cc1ccc(N2C(=O)/C(=C/c3ccc(OCC(=O)O)c(Br)c3)C(=O)NC2=S)cc1 | 60.7 mP (active)
19 | CCC(=O)N1CCc2cc(N3CC(C(=O)N4CCN(C(C)C)CC4)CC3=O)ccc21 (centres undefined) | 64.3 mP (active)
20 | Cc1nn(-c2ccccc2)c2sc(-c3noc(-c4ccccc4F)n3)cc12 | 78.5 mP (inactive)
21 | O=C(O)c1c2ccccc2[nH]c2c1oc1cc(=O)ccc12 | 71.6 mP (inactive)
22 | Cc1ccc(NC(=O)c2nc[nH]c2C(=O)N2CCCCC2)c(C(=O)c2ccccc2)c1 | 54.4 mP (active)
23 | Cc1ccc(C(=O)N2CCc3cc(CNC(=O)c4ccc(Br)cc4)ccc32)cc1 | 85.2 mP (inactive)
24 | COc1ccccc1N1C(=O)/C(=C/c2ccc(Cl)cc2)C=C1c1ccccc1 | 77.8 mP (inactive)
